Source: PubChem BioAssay (NCATS)
Records with an inconclusive call do not appear. Calls of active or inactive are those of the source. Unless noted, the call rests on the fitted dose curve; in most records, active means well fitted curve in the direction sought with a large enough effect; inconclusive means small, poorly fitted or top-dose-only effect, or another doubt; inactive means no such curve, though single readings can be large; an effect the other way counts as inactive or inconclusive.

How the values were obtained:
[1] = HepG2 viability counterscreen (readout 1: protease activity) against the NCATS DSHEA and TCM libraries (AID 1794841); settings: qHTS concentration series; series mostly up to 27.3 µM;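 further: cells exposed to compounds for about 24 h before the protease read; 0% is about no effect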
Method in brief: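 1,000 HepG2 cells/well, 4 h attach; compounds ~24 h, 37C/5% CO2. Readout 1: GF-AFC 25 uM final, 30 min, fluorescence 380/510 nm. Readout 2: CellTiter-Glo, 30 min RT, luminescence.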

[2] = KB-3-1 P-gp reporter qHTS against the NCATS DSHEA and TCM libraries (AID 1919975); settings: KB-3-1 parental cells, CellTiter-Glo luminescence viability, 72 h; series mostly up to 26.1 µM; further: 0% is about no effect
Method in brief: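 CellTiter-Glo luminescence viability readout; KB-3-1 parental cells, 500/well, attached ~4 h, then compound for ~72 h, 37C, 5% CO2. Bortezomib intraplate control.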

[3] = target: Cytochrome P450 1A2 (Homo sapiens) (UniProt P05177); test: qHTS for inhibitors of CYPIA2 against the NCATS DSHEA and TCM libraries (AID 1919976); settings: recombinant CYP1A2 enzyme activity, luminescence; series mostly up to 37 µM; further: potency means the concentration at half of the fitted maximal effect
Cytochrome P450 1A2 (Homo sapiens), sequence (P05177 whole entry, looked up): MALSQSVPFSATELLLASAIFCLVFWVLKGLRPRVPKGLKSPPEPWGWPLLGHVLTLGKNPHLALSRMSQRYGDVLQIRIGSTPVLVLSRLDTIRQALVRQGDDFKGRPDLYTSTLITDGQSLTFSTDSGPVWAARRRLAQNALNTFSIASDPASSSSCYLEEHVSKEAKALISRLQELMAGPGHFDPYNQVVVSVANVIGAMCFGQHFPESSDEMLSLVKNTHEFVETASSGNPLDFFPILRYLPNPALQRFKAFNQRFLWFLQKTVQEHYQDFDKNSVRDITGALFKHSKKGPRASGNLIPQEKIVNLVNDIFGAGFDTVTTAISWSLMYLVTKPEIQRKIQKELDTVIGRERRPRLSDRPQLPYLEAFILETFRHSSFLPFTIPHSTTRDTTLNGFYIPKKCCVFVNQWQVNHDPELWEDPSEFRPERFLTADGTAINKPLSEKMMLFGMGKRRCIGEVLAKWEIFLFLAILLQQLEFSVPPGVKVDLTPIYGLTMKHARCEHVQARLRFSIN
Method in brief: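 Furafylline served as the plate control. Compounds met CYP1A2 and pro-luciferin substrate 15 min before NADPH regeneration solution (1x) was added; after 30-45 min at RT, P450-Glo reagent was added for 30 min and luminescence was measured.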

[4] = qHTS Counterscreen for compound interference against the NCATS DSHEA and TCM libraries (AID 1919978); settings: firefly luciferase detection reagent interference, luminescence;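 further: compounds preincubated with 1 µM D-luciferin or buffer before detection reagent; % of control where 0% means no effect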
Method in brief: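 Luminescence counterscreen for detection-kit interference: compounds at 19.5 nM–39.8 uM final, 15 min RT with 1 uM D-luciferin or buffer only; detection reagent added, 30 min RT, then read.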

[5] = target: Nuclear receptor subfamily 1 group I member 2 (Homo sapiens) (UniProt O75469); test: Dual reporter qHTS for antagonist of Pregnane X Receptor (hPXR) against the NCATS DSHEA and TCM libraries: Luminescence Readout (AID 1920060); settings: hPXR dual reporter cells, luciferase luminescence, antagonist mode; series mostly up to 40 µM;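 further: HepG2 cells carrying hPXR luciferase reporter stimulated with rifampicin at 2 µM; 0% is about no effect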
Nuclear receptor subfamily 1 group I member 2 (Homo sapiens), sequence (O75469 whole entry, looked up): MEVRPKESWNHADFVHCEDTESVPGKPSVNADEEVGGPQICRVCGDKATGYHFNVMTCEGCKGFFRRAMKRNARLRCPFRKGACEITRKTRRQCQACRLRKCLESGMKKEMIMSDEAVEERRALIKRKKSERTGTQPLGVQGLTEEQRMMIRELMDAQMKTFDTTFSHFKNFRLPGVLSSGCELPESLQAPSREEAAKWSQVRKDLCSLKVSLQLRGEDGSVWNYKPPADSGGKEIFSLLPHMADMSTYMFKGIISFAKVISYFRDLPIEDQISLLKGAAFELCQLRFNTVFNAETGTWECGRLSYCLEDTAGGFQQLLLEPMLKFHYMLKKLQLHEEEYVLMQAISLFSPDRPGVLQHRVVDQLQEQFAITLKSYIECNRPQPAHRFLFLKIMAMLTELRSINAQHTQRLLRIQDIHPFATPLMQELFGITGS
Method in brief: (§1)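 hPXR-Luc HepG2 cells exposed 24 h at 37 C to compounds with 2 uM rifampicin in antagonist mode; luciferase luminescence measured by ONE-Glo, with CellTiter-Fluor viability read beforehand.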

[6] = Dual reporter qHTS for antagonist of Pregnane X Receptor (hPXR) against the NCATS DSHEA and TCM libraries: Fluorescence Readout (AID 1920061); settings: PXR dual reporter cells, antagonist mode; series mostly up to 40 µM; further: 0% is about no effect
Method in brief: as §1

[7] = Cytometric Cell-Based qHTS for Inhibitors of the mTORC1 Signaling Pathway in MEF (Tsc2-/-, p53-/-) Cells (AID 2660); settings: mTORC1 pathway cytometry; series mostly up to 38.3 µM;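 further: percent of cells above a phospho-rpS6 to PI ratio cutoff in each well; plate controls were DMSO for no effect and rapamycin for full effect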
Method in brief: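 Tsc2-/-, p53-/- MEFs (empty vector) exposed to compound 24 h at 37 C, fixed, stained with Alexa-488 anti-phospho-rpS6 Ser235/236 and propidium iodide. Acumen laser scanning; phospho-S6/PI ratio thresholded against 7.5 nM rapamycin, reported as % positive cells.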

[8] = High Content Imaging Cell-Based qHTS for Inhibitors of the mTORC1 Signaling Pathway in MEF (Tsc2-/-, p53-/-) Cells (AID 2666); settings: series mostly up to 38.3 µM;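 further: percent of cells scored positive for phospho-rpS6 Ser235/236 immunostaining by imaging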
Method in brief: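 MEF Tsc2-/- p53-/- (empty vector), DMEM/10% FBS; cpd 24 h 37 °C; PFA fix, Alexa-488 p-rpS6 S235/236 Ab, Hoechst; imaged; rapamycin-defined inhibition; % positive cells/well.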

[9] = High Content Imaging Cell-Based qHTS for Inhibitors of the mTORC1 Signaling Pathway in MEF Cells (AID 2667); settings: series mostly up to 38.3 µM;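 further: Tsc2-/- p53-/- MEFs stably re-expressing wild-type Tsc2 exposed 24 h; plate controls were DMSO wells for no effect and rapamycin control wells for full effect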
Method in brief: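 Read-out is the share of phospho-rpS6-positive cells per well, from Hoechst-normalized Alexa-488 Ser235/236 staining imaged on IN Cell. Cells: WT Tsc2-expressing Tsc2-/-, p53-/- MEFs exposed to compound for 24 hrs.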

[10] = Cytometry Cell-Based qHTS for Inhibitors of the mTORC1 Signaling Pathway in MEF cells (AID 2668); settings: mTORC1 pathway readout; series mostly up to 38.3 µM;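 further: Tsc2-/- p53-/- mouse embryonic fibroblasts stably re-expressing wild-type Tsc2; percent cells positive for phospho-rpS6 Ser235/236 relative to propidium iodide stain; plate controls were DMSO wells for no effect and 7.5 nM rapamycin control wells for full effect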
Method in brief: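 Read-out: phospho-rpS6 Ser235/236 immunofluorescence normalized to propidium iodide intensity, scored as % active cells against a rapamycin (7.5 nM) threshold. Cells: Tsc2-/-, p53-/- MEFs stably expressing WT Tsc2, compound-treated 24 hrs at 37 degree Celsius.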

[11] = target: Ubiquitin carboxyl-terminal hydrolase 2 (Homo sapiens) (UniProt O75604); test: qHTS Validation Assay for Inhibitors of Ubiquitin-specific Protease USP2a Using CHOP2 as the Reporter (AID 463106); settings: USP2a cleavage of CHOP2 reporter, enzymatic; series mostly up to 38.3 µM;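 further: plate controls were DMSO for no effect and full inhibition by NEM for full effect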
Method in brief: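 Fluorescence read-out at Ex 485nm/Em 531nm after 60min RT, following addition of 25nM Ub-CHOP2 plus 25nM reporter substrate to USP2 core (10nM) pretreated 30min with compound. Data normalized to NEM full inhibition; concentration-response curves fitted.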

[12] = target: DNA polymerase III PolC-type (Bacillus subtilis (strain 168)) (UniProt P13267); test: qHTS Validation Assay for the Inhibitors of DNA Replication in Gram-Positive Bacteria (AID 485295); settings: Gram-positive bacterial DNA replication assay; series mostly up to 57.1 µM;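 further: reconstituted holoenzyme with PolC plus beta clamp SSB and primase; PicoGreen fluorescence of double-stranded DNA made on primed circular M13 template; 0% = DMSO wells and -100% = EDTA-quenched background wells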
DNA polymerase III PolC-type (Bacillus subtilis (strain 168)), sequence (P13267 whole entry, looked up): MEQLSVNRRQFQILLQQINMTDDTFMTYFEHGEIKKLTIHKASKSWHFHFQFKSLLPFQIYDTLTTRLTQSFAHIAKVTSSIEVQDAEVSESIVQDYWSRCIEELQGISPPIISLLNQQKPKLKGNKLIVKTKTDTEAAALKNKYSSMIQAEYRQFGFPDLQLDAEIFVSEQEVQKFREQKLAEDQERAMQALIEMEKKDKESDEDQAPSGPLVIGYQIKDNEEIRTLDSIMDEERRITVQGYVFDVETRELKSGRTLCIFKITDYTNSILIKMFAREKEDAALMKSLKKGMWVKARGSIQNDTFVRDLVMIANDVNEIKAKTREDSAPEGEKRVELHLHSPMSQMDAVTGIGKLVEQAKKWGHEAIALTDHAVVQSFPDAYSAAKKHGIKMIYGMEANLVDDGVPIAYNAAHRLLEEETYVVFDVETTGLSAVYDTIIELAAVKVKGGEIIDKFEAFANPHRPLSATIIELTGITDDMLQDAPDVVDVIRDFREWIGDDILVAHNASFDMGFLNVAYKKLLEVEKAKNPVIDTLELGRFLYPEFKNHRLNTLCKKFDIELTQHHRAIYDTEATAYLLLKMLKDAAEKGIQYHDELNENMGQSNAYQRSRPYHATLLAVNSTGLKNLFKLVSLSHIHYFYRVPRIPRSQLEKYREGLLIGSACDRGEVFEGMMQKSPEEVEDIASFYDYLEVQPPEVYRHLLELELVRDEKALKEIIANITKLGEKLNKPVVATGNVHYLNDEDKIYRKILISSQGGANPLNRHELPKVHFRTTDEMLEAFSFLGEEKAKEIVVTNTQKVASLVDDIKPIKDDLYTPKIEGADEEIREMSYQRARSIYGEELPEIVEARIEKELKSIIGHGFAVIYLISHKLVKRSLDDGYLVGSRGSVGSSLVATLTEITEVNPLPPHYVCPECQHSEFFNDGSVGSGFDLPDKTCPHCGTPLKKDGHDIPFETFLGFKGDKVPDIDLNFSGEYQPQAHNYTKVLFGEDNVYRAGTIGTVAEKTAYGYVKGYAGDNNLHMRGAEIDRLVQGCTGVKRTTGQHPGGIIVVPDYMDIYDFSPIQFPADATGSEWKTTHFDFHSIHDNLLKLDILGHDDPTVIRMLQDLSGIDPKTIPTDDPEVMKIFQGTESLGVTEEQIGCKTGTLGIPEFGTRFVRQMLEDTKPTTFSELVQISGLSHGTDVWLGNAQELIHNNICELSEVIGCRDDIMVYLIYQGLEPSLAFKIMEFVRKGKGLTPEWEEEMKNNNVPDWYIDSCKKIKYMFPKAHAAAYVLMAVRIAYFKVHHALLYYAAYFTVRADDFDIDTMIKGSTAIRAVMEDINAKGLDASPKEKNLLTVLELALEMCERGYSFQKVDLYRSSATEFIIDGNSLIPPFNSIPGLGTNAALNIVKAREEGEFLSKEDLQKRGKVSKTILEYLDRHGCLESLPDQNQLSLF
Method in brief: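 PicoGreen fluorescence (ex 480–485/em 535–540 nm) reports dsDNA synthesized on ssM13Gori template with dNTPs/NTPs. Enzyme: holoenzyme rebuilt from purified PolC, beta subunit, SSB and primase. Compound preincubated before substrate addition; RT throughout.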

[13] = target: Tumor susceptibility gene 101 protein (Homo sapiens) (UniProt Q99816); test: qHTS Validation Assay for Iinhibitors of HIV-1 Budding by Blocking the Interaction of PTAP/TSG101 (AID 485342; calls by dose curve; further: 0% is about no effect); settings: TSG101-PTAP binding, fluorescence polarization, 4-point titration; series mostly up to 115 µM
Tumor susceptibility gene 101 protein (Homo sapiens), sequence (Q99816 whole entry, looked up, the tested form may be a part): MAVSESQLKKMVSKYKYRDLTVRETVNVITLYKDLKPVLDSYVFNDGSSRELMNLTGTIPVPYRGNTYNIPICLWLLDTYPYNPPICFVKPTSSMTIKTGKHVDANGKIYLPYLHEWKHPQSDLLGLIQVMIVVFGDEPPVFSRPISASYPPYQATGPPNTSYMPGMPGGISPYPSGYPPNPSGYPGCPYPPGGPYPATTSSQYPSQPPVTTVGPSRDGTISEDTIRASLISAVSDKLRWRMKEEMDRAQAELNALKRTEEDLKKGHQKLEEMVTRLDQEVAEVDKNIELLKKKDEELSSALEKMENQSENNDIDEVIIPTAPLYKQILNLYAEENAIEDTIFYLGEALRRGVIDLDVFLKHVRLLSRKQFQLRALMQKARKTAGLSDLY
Method in brief: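 FP read-out: FITC-PTAP peptide, 50 nM final, binding Tsg101 binding domain, 10 uM final; 20 min r.t.; 10 mM HEPES pH 7.5, 0.15 M NaCl, 0.01% Tween 20, 3 mM EDTA, 0.1 mM TCEP.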

[14] = qHTS Validation Assay to Find Inhibitors of Chronic Active B-Cell Receptor Signaling (AID 485345; active means well fitted curve in the direction sought with a large enough effect in the main read-out, with a control signal flat, not every such curve was filed as active;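 further: 0% = untreated basal cells and 100% = 10 µM MG-132 proteasome inhibitor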); settings: ABC-DLBCL cells, chronic BCR signaling reporter, CBG luciferase; series mostly up to 46.1 µM
Method in brief: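 TMD8 ABC-DLBCL cells stably carrying doxycycline-inducible IkappaBalpha–green luciferase fusion plus unfused red luciferase; compounds 46 uM to 3 nM, 4 h at 37C with doxycycline. Corrected green/red luminescence ratio normalized to 10 uM MG-132 and basal cell wells; curves fitted.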

[15] = target: Beta-2 adrenergic receptor (Homo sapiens) (UniProt P07550); test: qHTS validation assay of beta-arrestin-biased ligands of beta2-adrenergic receptor (AID 485366); settings: cell-based beta-arrestin recruitment to ADRB2, qHTS; series mostly up to 46.1 µM; further: 0% is about no effect
Beta-2 adrenergic receptor (Homo sapiens), sequence (P07550 whole entry, looked up): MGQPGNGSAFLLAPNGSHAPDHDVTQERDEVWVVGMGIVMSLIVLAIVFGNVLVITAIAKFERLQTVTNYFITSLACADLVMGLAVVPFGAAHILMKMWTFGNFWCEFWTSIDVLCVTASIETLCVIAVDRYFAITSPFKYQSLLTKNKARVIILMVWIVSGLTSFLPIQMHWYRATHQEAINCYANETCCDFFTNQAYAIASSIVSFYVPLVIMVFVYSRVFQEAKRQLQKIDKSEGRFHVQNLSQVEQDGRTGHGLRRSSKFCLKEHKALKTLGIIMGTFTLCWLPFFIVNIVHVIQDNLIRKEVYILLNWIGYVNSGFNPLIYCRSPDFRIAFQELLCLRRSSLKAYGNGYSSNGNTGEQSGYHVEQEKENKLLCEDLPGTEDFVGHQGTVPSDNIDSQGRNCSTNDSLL
Method in brief: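 qHTS, Tango cells, 1500 cells/well, DMEM + 1% FBS. Cpd 18 hr at 37 degrees C. Luciferin/ATP/CoA detection mix, 15 min RT, luminescence read. %Activity from corrected signal; CRC fit, curve class.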

[16] = target: ATP-dependent 6-phosphofructokinase (Trypanosoma brucei brucei) (UniProt O15648); test: qHTS Validation Assay to Find Inhibitors of T. brucei phosphofructokinase (AID 485368); settings: T. brucei PFK enzyme assay, qHTS 7-point titration; at 57.5 µM (top of the series)
ATP-dependent 6-phosphofructokinase (Trypanosoma brucei brucei), sequence (O15648 whole entry, looked up): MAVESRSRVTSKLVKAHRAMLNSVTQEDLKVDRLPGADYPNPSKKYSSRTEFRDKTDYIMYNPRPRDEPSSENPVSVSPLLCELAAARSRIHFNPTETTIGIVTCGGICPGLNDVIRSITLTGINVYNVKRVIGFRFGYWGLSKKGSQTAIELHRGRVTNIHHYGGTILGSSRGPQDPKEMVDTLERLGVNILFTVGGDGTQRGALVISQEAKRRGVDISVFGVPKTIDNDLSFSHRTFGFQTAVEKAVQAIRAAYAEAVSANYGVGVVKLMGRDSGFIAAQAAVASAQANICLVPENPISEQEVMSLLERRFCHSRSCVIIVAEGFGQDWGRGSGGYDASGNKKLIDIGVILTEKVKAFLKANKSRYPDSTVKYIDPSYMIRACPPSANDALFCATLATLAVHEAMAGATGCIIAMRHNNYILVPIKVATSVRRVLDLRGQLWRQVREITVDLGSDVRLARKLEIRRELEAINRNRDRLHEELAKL
Method in brief: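 Luminescent ADP detection measures PFK turnover of fructose-6-phosphate (0.5 mM) with ATP (0.1 mM) at pH 8.0. Reaction runs 45 min at room temperature with 1.25 nM enzyme; inhibitors tested as titrations up to 57 uM.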

[17] = target: Thioredoxin reductase 1, cytoplasmic (Rattus norvegicus) (UniProt O89049); test: qHTS Assay for Substrates of Mammalian Selenoprotein Thioredoxin Reductase 1 (TrxR1) (AID 488772); settings: purified TrxR1, NADPH consumption substrate assay; series mostly up to 57.1 µM;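 further: 0% is about no effect; a drop in NADPH fluorescence below the no-compound background marks a TrxR1 substrate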
Thioredoxin reductase 1, cytoplasmic (Rattus norvegicus), sequence (O89049 whole entry, looked up): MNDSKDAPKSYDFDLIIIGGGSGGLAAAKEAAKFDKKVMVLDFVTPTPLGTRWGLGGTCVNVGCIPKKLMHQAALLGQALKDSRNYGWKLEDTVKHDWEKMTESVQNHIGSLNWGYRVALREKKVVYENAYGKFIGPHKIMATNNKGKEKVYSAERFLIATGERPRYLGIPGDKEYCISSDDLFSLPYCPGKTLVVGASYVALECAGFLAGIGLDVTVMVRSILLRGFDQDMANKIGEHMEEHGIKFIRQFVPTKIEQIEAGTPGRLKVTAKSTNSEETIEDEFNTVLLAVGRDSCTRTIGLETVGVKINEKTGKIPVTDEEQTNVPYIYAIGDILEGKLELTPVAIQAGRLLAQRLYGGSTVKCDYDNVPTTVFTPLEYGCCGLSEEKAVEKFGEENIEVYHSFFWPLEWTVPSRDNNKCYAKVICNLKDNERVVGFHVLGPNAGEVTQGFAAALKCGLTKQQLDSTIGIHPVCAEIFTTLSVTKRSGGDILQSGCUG
Method in brief: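 In this dual-purpose format, potential substrates are identified from the first fluorescence read after selenite addition, not from the 8-minute delta. Rat enzyme is preincubated with NADPH and then with compound at ~22 deg C.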

[18] = target: Thioredoxin reductase 1, cytoplasmic (Rattus norvegicus) (UniProt O89049); test: qHTS Assay for Inhibitors of Mammalian Selenoprotein Thioredoxin Reductase 1 (TrxR1) (AID 488773); settings: purified TrxR1 enzyme activity; series mostly up to 57.1 µM;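 further: drop in NADPH fluorescence over an 8 min run after selenite addition; on the % scale 0 is the no-effect control and ±100 the full control effect; nearly all actives have a fitted effect of over 40% in size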
Method in brief: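 Inhibition is scored from the loss of NADPH fluorescence between first and last reads of an 8-min kinetic run. Selenite (400 uM) was the substrate, added after 15 min compound preincubation at room temperature.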

[19] = target: Flap endonuclease 1 (Homo sapiens) (UniProt P39748); test: qHTS Validation Assay for the Inhibitors of Human Flap endonuclease 1 (FEN1) (AID 488816); settings: FEN1 nuclease activity, fluorogenic DNA substrate; series mostly up to 57.1 µM; further: on the % scale 0 is the no-effect control and ±100 the full control effect
Flap endonuclease 1 (Homo sapiens), sequence (P39748 whole entry, looked up): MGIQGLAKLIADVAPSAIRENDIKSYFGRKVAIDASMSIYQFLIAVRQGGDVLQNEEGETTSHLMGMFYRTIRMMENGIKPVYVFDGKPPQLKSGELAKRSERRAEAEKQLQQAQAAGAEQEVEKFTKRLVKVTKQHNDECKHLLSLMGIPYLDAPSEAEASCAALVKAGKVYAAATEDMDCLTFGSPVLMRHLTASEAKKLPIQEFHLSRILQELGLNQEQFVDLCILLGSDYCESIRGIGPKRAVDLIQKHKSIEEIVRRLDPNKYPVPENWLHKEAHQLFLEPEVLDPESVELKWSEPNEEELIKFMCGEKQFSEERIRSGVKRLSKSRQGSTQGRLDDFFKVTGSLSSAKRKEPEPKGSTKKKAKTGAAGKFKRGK
Method in brief: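 Enzyme reagent 10 nM; cpds pinned; 15 min RT preinc.; substrate 50 nM final; reads t=0 and 15 min; no-enzyme buffer wells as neg. control; normalized data, 4-parameter Hill fit.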

[20] = target: Chromobox protein homolog 1 (Homo sapiens) (UniProt P83916); test: qHTS Validation Assay for Inhibitors of HP1-beta Chromodomain Interactions with Methylated Histone Tails (AID 488953); settings: HP1-beta chromodomain / methylated histone peptide binding assay; series mostly up to 114 µM;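 further: loss of AlphaScreen luminescence from HP1-beta binding biotinylated H3K9me3 peptide; on the % scale 0 is the no-effect control and ±100 the full control effect; nearly all actives have a fitted effect of over 50% in size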
Chromobox protein homolog 1 (Homo sapiens), sequence (P83916 whole entry, looked up): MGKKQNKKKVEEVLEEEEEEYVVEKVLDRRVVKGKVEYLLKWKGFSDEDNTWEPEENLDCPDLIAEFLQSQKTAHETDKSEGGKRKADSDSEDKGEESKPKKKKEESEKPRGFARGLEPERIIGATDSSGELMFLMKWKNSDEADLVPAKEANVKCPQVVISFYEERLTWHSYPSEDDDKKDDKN
Method in brief: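 Compounds pinned into a preassembled complex of HP1-beta and trimethyl-K9 histone H3(1-18) biotin peptide (50 nM each; PBS pH 7.4, 0.01% Tween-20). After 30 min, bead-based AlphaScreen detection followed.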

N#CC(O[C@@H]1O[C@H](CO[C@@H]2O[C@H](CO)[C@@H](O)[C@H](O)[C@H]2O)[C@@H](O)[C@H](O)[C@H]1O)c1ccccc1 (stereo not given in full)
inactive: outcome [1] | outcome [2] | Potency [3] | max response [4] -0.601% | outcome [5] | outcome [6]

C=C(C)[C@@H]1CCC(C)=C[C@H]1c1c(O)cc(CCCCC)cc1O
active: Potency [3] 11.2 µM
inactive: outcome [1] | outcome [2] | max response [4] 0.918% | outcome [5] | outcome [6]

CC12CCC3C(CCC4=C(O)C(=O)CCC43C)C1CCC2=O (stereo not given)
inactive: outcome [7] | Potency [8] | Potency [9] | Potency [10] | outcome [11] | outcome [12] | outcome [13] | outcome [14] | outcome [15] | outcome [16] | outcome [17] | outcome [18] | outcome [19] | Potency [20]

C[C@H]1C2Cc3ccc(O)cc3[C@]1(C)CCN2CC1CC1
inactive: outcome [7] | Potency [8] | Potency [9] | Potency [10] | outcome [11] | outcome [12] | outcome [13] | outcome [14] | outcome [15] | outcome [16] | outcome [17] | outcome [18] | outcome [19] | Potency [20]
